This note sets out measurements from PubChem BioAssay.

Calls of active or inactive are those of the source. Unless noted, how the calls were made is not given here.

Test [1] in a line: resazurin metabolic signal in HepG2 cells – cell-based, resazurin fluorescence, 24 h, PK04 Diversity Set, profiling panel (AID 1172). Further: test concentration not given here. The note with it: HepG2 viability, higher = more signal. Background: Resazurin is reduced to fluorescent resorufin, in cell work by metabolically active cells.
Test [2] can be described thus: budding yeast growth changes without added modifier – OD600, strain BY4716, 24 h, basal condition, primary screen (AID 1173). The note with it: S. cerevisiae BY4716 growth, OD600, 24 h; higher = more signal, called active from +8 up or from −8 down.
The nature of test [3]: viability profiling in MM1S myeloma cells – cell-based, resazurin fluorescence, basal, 24 h, PK04 Diversity Set, profiling panel (AID 1174).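 Further: MM1S multiple myeloma cell line; test concentration not given here.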 The following applies: higher = more signal, called active from +8 up or from −8 down.
Test [4] concerns the target Dihydroorotate dehydrogenase (quinone), mitochondrial (Plasmodium falciparum (isolate 3D7)) (UniProt Q08210). Kind of test: inhibition of P. falciparum DHODH – biochemical, C-terminal His tag, absorbance 600 nm, primary screen (AID 1175).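 Further: recombinant parasite enzyme with a five histidine tag at its C terminus; test concentration not given here.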 The note with it: PfDHODH enzyme, DCIP absorbance 600 nm; higher = more signal, called active from +8 up or from −8 down.
Test [5] can be described thus: inhibition of PAO1 biofilm formation – strain PAO1, LB-PBS medium, absorbance 600 nm, primary screen (AID 1176). Further: test concentration not given here. The note with it: P. aeruginosa PAO1 growth/biofilm, A600, 12 h; higher = more signal.
Test [6] is described as follows: growth modulation of vineyard yeast isolate – strain RM11-1a, OD600, basal, 24 h, primary screen (AID 1177).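 Further: cultures grown under basal conditions with no added stressor; test concentration not given here.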 The note with it: S. cerevisiae RM11-1a growth, OD600, 24 h; higher = more signal, called active from +8 up or from −8 down.
Test [7] can be described thus: growth of efflux-deficient E. coli DRC39 – strain DRC39, OD650, 24 h, E. coli filamentation inducers, primary screen (AID 1178).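 Further: growth measured as culture turbidity by optical density at 650 nm; test concentration not given here.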 The note with it: E. coli DRC39 acrAB, higher = more signal, called active from +8 up or from −8 down.
Test [8] can be described thus: growth of efflux-deficient E. coli DRC39 – strain DRC39, OD650, 48 h, E. coli filamentation inducers, primary screen (AID 1179).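 Further: screen aims at cell division blockers that make cells filament.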 The following applies: E. coli DRC39 delta-acrAB growth, higher = more signal, called active from +8 up or from −8 down.
Test [9] can be described thus: viability profiling in RPMI8226 myeloma cells – cell-based, resazurin fluorescence, basal, 24 h, PK04 Diversity Set, profiling panel (AID 1180).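 Further: RPMI8826 multiple myeloma cell line at 5000 cells per well; test concentration not given here.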 The following applies: higher = more signal.
The target of test [10] is E3 ubiquitin-protein ligase XIAP (Homo sapiens) (UniProt P98170). Briefly: small molecules binding XIAP protein – biophysical, small-molecule microarray, fluorescence 635 nm, primary screen (AID 1181).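 Further: score merges 667 nm emission and signal to noise over triplicate slides.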 The note with it: higher = more signal.
Chain of E3 ubiquitin-protein ligase XIAP (Homo sapiens) (P98170 whole entry, looked up): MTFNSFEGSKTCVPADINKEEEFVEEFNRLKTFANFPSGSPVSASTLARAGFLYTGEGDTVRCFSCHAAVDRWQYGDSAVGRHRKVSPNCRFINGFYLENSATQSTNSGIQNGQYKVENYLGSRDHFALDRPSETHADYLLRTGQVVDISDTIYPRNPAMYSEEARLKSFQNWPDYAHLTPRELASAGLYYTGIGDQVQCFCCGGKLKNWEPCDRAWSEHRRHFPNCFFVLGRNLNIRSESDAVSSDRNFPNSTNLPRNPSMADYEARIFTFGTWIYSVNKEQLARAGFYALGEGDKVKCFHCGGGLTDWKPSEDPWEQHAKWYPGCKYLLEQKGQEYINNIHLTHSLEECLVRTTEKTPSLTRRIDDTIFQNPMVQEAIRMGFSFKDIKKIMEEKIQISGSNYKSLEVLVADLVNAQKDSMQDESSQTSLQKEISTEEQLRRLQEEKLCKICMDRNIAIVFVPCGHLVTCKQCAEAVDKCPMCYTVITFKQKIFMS

Chain of Dihydroorotate dehydrogenase (quinone), mitochondrial (Plasmodium falciparum (isolate 3D7)) (Q08210 whole entry, looked up): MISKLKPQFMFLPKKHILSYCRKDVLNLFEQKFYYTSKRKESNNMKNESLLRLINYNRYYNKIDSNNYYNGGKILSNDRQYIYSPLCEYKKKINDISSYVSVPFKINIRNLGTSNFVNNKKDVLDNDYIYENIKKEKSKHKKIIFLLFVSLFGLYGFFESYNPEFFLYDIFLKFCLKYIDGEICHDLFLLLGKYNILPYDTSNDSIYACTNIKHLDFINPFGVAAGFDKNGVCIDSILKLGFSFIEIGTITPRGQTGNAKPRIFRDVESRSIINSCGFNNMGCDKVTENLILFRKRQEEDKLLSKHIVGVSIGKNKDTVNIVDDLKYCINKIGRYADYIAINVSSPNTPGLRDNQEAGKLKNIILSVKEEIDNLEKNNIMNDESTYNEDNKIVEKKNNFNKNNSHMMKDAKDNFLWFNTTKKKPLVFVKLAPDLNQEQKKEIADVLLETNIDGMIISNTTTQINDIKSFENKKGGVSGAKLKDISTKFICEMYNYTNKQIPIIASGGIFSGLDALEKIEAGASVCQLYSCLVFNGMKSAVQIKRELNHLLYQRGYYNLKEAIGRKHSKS

Regarding `CCCC[C@@H]1C[C@H]1[C@@H](NC(=O)c1cccnc1)c1ccc(-c2ccccc2)cc1`, the z-score in test [1] is 1.6; in test [2], -3.34 (inactive); in [3], 1.1 (inactive); in test [5], -0.0982 (inactive); in test [6], -0.402 (inactive); in [7], -0.88 (inactive). The z-score was -0.762 (inactive) in [8] and 2.9 in test [9]. Besides, the figures for the composite z-score in test [4] and in [10] were -0.106 (inactive) and 0.0302, respectively.

As to `O=C(CS)NCCCCCCNC(=O)[C@H]1C[C@H]2C(=O)N[C@@H](Cc3ccccc3)C(=O)N2[C@H]1c1cccc(OCCO)c1`, the z-score in [1] was -0.351; in [2], 0.765 (inactive); in [3], -0.453 (inactive); in test [5], 0.889 (inactive); in test [6], 0.765 (inactive); in test [7], -0.0049 (inactive). The z-score in [8] was 0.57 (inactive); in [9], -0.614. Besides, the figures for the composite z-score in test [4] and in test [10] were -0.439 (inactive) and 0.316, respectively.

On to `COc1ccc([Si](C)(C)[C@H]2[C@H](CCn3cc([C@H](O)c4ccccc4)nn3)O[C@@]3(C(=O)N(Cc4ccc(N5CCOC5=O)cc4)c4ccccc43)[C@@H]2C)cc1`, for which the z-score is -0.27 in test [1]; 0.574 (inactive) in test [2]; -0.412 (inactive) in [3]; 1.04 (inactive) in [5]; 2.18 (inactive) in [6]; 0.205 (inactive) in test [7]. Also, the z-score is 0.139 (inactive) in [8] and 0.129 in test [9]. In addition, the composite z-score is 0.624 (inactive) in test [4] and -0.171 in test [10].

`O=c1cccc(-c2cccc(Cl)c2)o1`: the z-score in [1] was -0.381; in test [2], -8.75 (active); in test [3] it was 0.149 (inactive); in test [5], -0.377 (inactive); in test [6] it was -0.401 (inactive); in test [7], 0.304 (inactive). Besides, the z-score in test [8] was -0.326 (inactive); in test [9] it was -0.4. In addition, the composite z-score was -0.0422 (inactive) in test [4] and -0.0052 in test [10].

Take `COC(=O)[C@]1(CCS(=O)(=O)c2ccccc2)N=C(c2ccc(OCCCO)cc2)O[C@@H]1c1ccccc1CN=[N+]=[N-]`: the z-score in test [1] is -1.71; in test [2] it was 1.69 (inactive); in test [3] it was -4.25 (inactive); in test [5] it was 1.32 (inactive); in test [6] it was 1.91 (inactive); in test [7], 0.153 (inactive). The z-score in [8] is -1.14 (inactive); in test [9], -3.68. Besides, the composite z-score is 1.09 (inactive) in test [4] and -0.0062 in [10].

In the case of `CN(C)CCCN1C(=O)[C@@]2(c3ccc([N+](=O)[O-])cc3)CC(=O)N(CC34CC5CC(CC(C5)C3)C4)[C@@H]2c2ccc(CO)cc21`, the z-score in test [1] is -0.349; in test [2], 0.24 (inactive); in [3], -0.752 (inactive); in test [5], -0.121 (inactive); in test [6], 0.536 (inactive); in test [7], 0.384 (inactive). Besides, the z-score in test [8] was 0.567 (inactive); in [9] it was -0.959. Further, the composite z-score in [4] was -7.42 (inactive); in [10] it was -0.02.

In the case of `C=CC[C@H](OC(=O)Nc1ccc(OC)cc1)c1ccc(O)c2ccccc12`, the z-score in test [1] was -0.878; in [2], -16.7 (active); in [3], -6.07 (inactive); in test [5], 1.82 (inactive); in [6] it was -20 (active); in test [7], 0.852 (inactive). Moreover, the z-score in test [8] is 0.148 (inactive); in test [9], -4.15. In addition, the results for the composite z-score in test [4] and in [10] were -7.13 (inactive) and -0.0872, respectively.

For `C=CCC(OC(C)=O)[C@@H]1[C@@H](N(Cc2ccc(-c3ccccc3)cc2)C(=O)c2cccc3ccccc23)c2cc(OCCCO)ccc2N1C(=O)Cc1ccc2ccccc2c1` (stereo not given in full), the z-score in [1] was 0.0989; in test [2], -0.456 (inactive); in test [3], -0.144 (inactive); in test [5], 0.374 (inactive); in [6] it was -0.611 (inactive); in [7], 0.326 (inactive). Also, the z-score in test [8] is -0.299 (inactive); in test [9], -0.187. The figures for the composite z-score in test [4] and in test [10] were 0.0505 (inactive) and 0.18, respectively.

For the compound `CCOC(=O)C1=CC[C@@H](c2cc(Cl)ccc2Cl)N(S(=O)(=O)c2ccc(C)cc2)[C@H]1c1ccc(OC)cc1`, the z-score in test [1] is 0.292; in test [2] it was 2.05 (inactive); in test [3], -1.34 (inactive); in test [5], 0.0767 (inactive); in [6], 2.28 (inactive); in test [7] it was -0.61 (inactive). In addition, the z-score in test [8] was -1.03 (inactive); in test [9] it was -1.97. Besides, the composite z-score in test [4] is 0.658 (inactive); in test [10] it was 0.179.

As for `C=C1C2CC3C(=C4C(CO[C@@H]4[C@H]4CCCN4S(=O)(=O)c4ccccc4[N+](=O)[O-])C4C(=O)N(C)C(=O)C34)CC2C(=O)N1C` (stereo not given in full), the z-score in [1] was -0.398; in [2] it was -1.05 (inactive); in test [3], -0.316 (inactive); in test [5] it was 0.413 (inactive); in test [6], -0.302 (inactive); in test [7], -0.579 (inactive). The results for the z-score in [8] and in test [9] were -0.219 (inactive) and -0.864, respectively. The results for the composite z-score in test [4] and in [10] were -0.911 (inactive) and -0.102, respectively.

Consider `CO[C@H]1O[C@H](CO)[C@@H](OC(=O)Nc2ccc(C(F)(F)F)cc2)[C@H](OC(=O)Nc2ccc3c(c2)OCO3)[C@H]1OC(=O)Nc1ccc2c(c1)OCO2`, for which the z-score is -1.9 in test [1]; 0.634 (inactive) in [2]; -3.06 (inactive) in test [3]; 0.854 (inactive) in [5]; 1.37 (inactive) in test [6]; 0.436 (inactive) in [7]. The z-score in test [8] was -0.553 (inactive); in test [9], -3.35. The composite z-score is -0.605 (inactive) in test [4] and -0.289 in test [10].

Turning to `COCCOC(=O)N1C(=O)[C@@]2(c3cc(C#CC4=CCCCC4)ccc31)[C@H](c1ccccc1OCCO)N1[C@H](c3ccccc3)[C@H](c3ccccc3)OC(=O)[C@H]1[C@@H]2C(=O)N1CCc2cc(OC)c(OC)cc2C1`, the z-score is -0.605 in [1]; 1.46 (inactive) in test [2]; -0.347 (inactive) in test [3]; 1.92 (inactive) in test [5]; 2.25 (inactive) in [6]; -0.398 (inactive) in [7]. Besides, the z-score in [8] is 0.425 (inactive); in test [9] it was -0.486. Further, the composite z-score in [4] was -0.349 (inactive); in test [10], -0.11.
